# About 79,000 compounds went through this panel and 15% of them were active in at least one assay; those are over-represented in the sample as a whole. Unmarked numbers belong to inactive results. Active and inactive are the calls of the source. Cut-off read from the data, not from the text of the source: active = growth inhibition above about 70%; inactive = the rest.
# Key:
# [1] = NCI Yeast Anticancer Drug Screen. Data for the rad52 strain (AID 147);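 note: 0% = growth of vehicle-treated control cultures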; conditions: S. cerevisiae rad52 mutant growth inhibition, stronger effect = higher value
# Method in brief: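 Measured: yeast growth inhibition. System: strain with a defined DNA damage repair alteration. Reference: vehicle-treated control cultures.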
# [2] = NCI Yeast Anticancer Drug Screen. Data for the wt1 strain (AID 149);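 note: 0% = growth of vehicle-treated wt1 cultures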; conditions: S. cerevisiae wt1 strain (SPY 50644) growth inhibition, stronger effect = higher value
# Method in brief: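 Measured: growth of wt1 yeast under compound versus vehicle treatment, reported as inhibition.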
# [3] = NCI Yeast Anticancer Drug Screen. Data for the rad50EPP+ strain (AID 151);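 note: 0% = growth of vehicle-treated control cultures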; conditions: S. cerevisiae rad50 mutant strain, stronger effect = higher value
# Method in brief: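 One strain with a rad50 alteration (rad50EPP+) was compound-treated, its growth then compared to that of vehicle controls.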
# [4] = NCI Yeast Anticancer Drug Screen. Data for the mgt1 strain (AID 153); conditions: S. cerevisiae mgt1 mutant growth inhibition, stronger effect = higher value
# Method in brief: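 After exposure of the mgt1 yeast mutant to compound, growth was measured and reported as inhibition compared with vehicle controls.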
# [5] = NCI Yeast Anticancer Drug Screen. Data for the rad50 strain (AID 155);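 note: 0% = growth of vehicle-only cultures of the same strain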; conditions: S. cerevisiae rad50 strain growth inhibition, stronger effect = higher value
# Method in brief: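 Growth of the mutant yeast was measured after compound exposure and referenced to vehicle-treated cultures.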
# [6] = NCI Yeast Anticancer Drug Screen. Data for the mec2-1 strain (AID 157); conditions: S. cerevisiae mec2-1 strain, stronger effect = higher value
# Method in brief: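 Test agents were screened against the mec2-1 yeast strain, with defined DNA repair or cell cycle alteration. Growth was scored as inhibition against vehicle-only controls.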
# [7] = NCI Yeast Anticancer Drug Screen. Data for the rad14 strain (AID 159);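 note: 0% = growth of vehicle-treated control cultures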; conditions: S. cerevisiae rad14 strain growth inhibition, stronger effect = higher value
# Method in brief: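 Here, inhibition of yeast growth was measured after compound exposure, using a strain with a genetic defect in DNA damage repair and vehicle-treated cultures as the reference.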
# [8] = NCI Yeast Anticancer Drug Screen. Data for the sgs1 mgt1 strain (AID 161);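 note: 0% = growth of cultures given vehicle only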; conditions: S. cerevisiae sgs1 mgt1 strain, stronger effect = higher value
# Method in brief: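 Mutant yeast exposed to compound; growth scored against vehicle-only wells.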
# [9] = NCI Yeast Anticancer Drug Screen. Data for the CLN2oe strain (AID 163);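 note: 0% = growth of vehicle-only control cultures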; conditions: S. cerevisiae CLN2oe strain, stronger effect = higher value
# Method in brief: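 Here, growth inhibition in a cell-cycle-altered yeast strain after compound exposure was quantified against vehicle control growth.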
# [10] = NCI Yeast Anticancer Drug Screen. Data for the cln2 rad14 strain (AID 165);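 note: 0% = growth equal to vehicle treated cultures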; conditions: S. cerevisiae cln2 rad14 strain, stronger effect = higher value
# Method in brief: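 Growth of compound-exposed yeast (cln2 rad14 genotype) measured and expressed as inhibition relative to vehicle.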
# [11] = NCI Yeast Anticancer Drug Screen. Data for the bub3 strain (AID 167); conditions: S. cerevisiae bub3 mutant strain, stronger effect = higher value
# Method in brief: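 Whole-cell yeast assay. The mutant strain was incubated with compounds, and growth inhibition was determined by comparison with vehicle-treated cells.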
# [12] = NCI Yeast Anticancer Drug Screen. Data for the wt2 strain (AID 169);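 note: 0% = growth of vehicle-treated yeast cultures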; conditions: S. cerevisiae wt2 strain growth inhibition, stronger effect = higher value
# Method in brief: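 Genetically defined yeast strains from a DNA-repair/cell-cycle panel were used. Compound-exposed yeast growth was measured, and the inhibition was calculated relative to vehicle treatment.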
# [13] = NCI Yeast Anticancer Drug Screen. Data for the mlh1 strain (AID 171);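 note: 0% = growth of vehicle-treated control cultures of the same strain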; conditions: S. cerevisiae mlh1 strain growth inhibition, stronger effect = higher value
# Method in brief: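 Here the genetically defined yeast mutant is grown with each compound, and the extent to which its growth falls below that of vehicle-exposed cells is reported.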
# [14] = NCI Yeast Anticancer Drug Screen. Data for the sgs1 strain (AID 173);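 note: 0% = growth of vehicle-only control cultures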; conditions: S. cerevisiae sgs1 mutant, stronger effect = higher value
# Method in brief: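 Relative growth inhibition, referenced to vehicle, was determined in a yeast strain with a defined alteration affecting DNA damage repair or cell cycle control after compound exposure.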
# [15] = NCI Yeast Anticancer Drug Screen. Data for the mlh1 rad18 strain (AID 175); conditions: S. cerevisiae mlh1 rad18 strain growth inhibition, stronger effect = higher value
# Method in brief: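 In this whole-cell yeast screen, a strain with altered DNA damage repair is challenged with compound, and its growth is measured against matched vehicle-treated controls.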
# [16] = NCI Yeast Anticancer Drug Screen. Data for the rad18 strain (AID 177); conditions: S. cerevisiae rad18 mutant growth inhibition, stronger effect = higher value
# Method in brief: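 Screen uses a yeast strain with a defined lesion in DNA damage repair; compound effect is read as loss of growth compared to untreated vehicle cultures.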
# [17] = at 5.0 µM (retest, dose inferred, filed as 0.5)
# [18] = at 50.0 µM (retest, dose inferred, filed as 5.0)
structure (smiles),measurement,setting,value
O=[N+]([O-])c1ccc(-n2nc3ccc4c(no[n+]4[O-])c3[n+]2[O-])c([N+](=O)[O-])c1,growth inhibition,[1]; at 1.2 µM,0%
same,growth inhibition,[1]; at 3.7 µM,1%
same,growth inhibition,[1]; at 11.0 µM,2%
same,growth inhibition,[1]; at 33.0 µM,4%
same,growth inhibition,[1]; at 100.0 µM,6%
same,growth inhibition,[2]; at 1.2 µM,-2%
same,growth inhibition,[2]; at 3.7 µM,-2%
same,growth inhibition,[2]; at 11.0 µM,-2%
same,growth inhibition,[2]; at 33.0 µM,0%
same,growth inhibition,[2]; at 100.0 µM,3%
same,growth inhibition,[3]; at 1.2 µM,3%
same,growth inhibition,[3]; at 3.7 µM,8%
same,growth inhibition,[3]; at 11.0 µM,13%
same,growth inhibition,[3]; at 33.0 µM,26%
same,growth inhibition,[3]; at 100.0 µM,24%
same,growth inhibition,[4]; at 1.2 µM,-4%
same,growth inhibition,[4]; at 3.7 µM,-3%
same,growth inhibition,[4]; at 11.0 µM,5%
same,growth inhibition,[4]; at 33.0 µM,-3%
same,growth inhibition,[4]; at 100.0 µM,-2%
same,growth inhibition,[5]; at 1.2 µM,-1%
same,growth inhibition,[5]; at 3.7 µM,1%
same,growth inhibition,[5]; [17],20%
same,growth inhibition,[5]; at 11.0 µM,-5%
same,growth inhibition,[5]; at 33.0 µM,6%
same,growth inhibition,[5]; [18],98% (active)
same,growth inhibition,[5]; at 50.0 µM,30.4%
same,growth inhibition,[5]; at 100.0 µM,4%
same,growth inhibition,[6]; at 1.2 µM,3%
same,growth inhibition,[6]; at 3.7 µM,0%
same,growth inhibition,[6]; [17],23%
same,growth inhibition,[6]; at 11.0 µM,2%
same,growth inhibition,[6]; at 33.0 µM,3%
same,growth inhibition,[6]; [18],98% (active)
same,growth inhibition,[6]; at 50.0 µM,9.9%
same,growth inhibition,[6]; at 100.0 µM,2%
same,growth inhibition,[7]; at 1.2 µM,-3%
same,growth inhibition,[7]; at 3.7 µM,-1%
same,growth inhibition,[7]; at 11.0 µM,7%
same,growth inhibition,[7]; at 33.0 µM,8%
same,growth inhibition,[7]; at 100.0 µM,8%
same,growth inhibition,[8]; [17],16%
same,growth inhibition,[8]; [18],97% (active)
same,growth inhibition,[8]; at 50.0 µM,70.5% (active)
same,growth inhibition,[9]; at 1.2 µM,-1%
same,growth inhibition,[9]; at 3.7 µM,-5%
same,growth inhibition,[9]; at 11.0 µM,-6%
same,growth inhibition,[9]; at 33.0 µM,-2%
same,growth inhibition,[9]; at 100.0 µM,2%
same,growth inhibition,[10]; [17],44%
same,growth inhibition,[10]; [18],97% (active)
same,growth inhibition,[10]; at 50.0 µM,9.9%
same,growth inhibition,[11]; at 1.2 µM,-3%
same,growth inhibition,[11]; at 3.7 µM,1%
same,growth inhibition,[11]; [17],-14%
same,growth inhibition,[11]; at 11.0 µM,10%
same,growth inhibition,[11]; at 33.0 µM,8%
same,growth inhibition,[11]; [18],96% (active)
same,growth inhibition,[11]; at 50.0 µM,66.7%
same,growth inhibition,[11]; at 100.0 µM,9%
same,growth inhibition,[12]; at 1.2 µM,-8%
same,growth inhibition,[12]; at 3.7 µM,-3%
same,growth inhibition,[12]; at 11.0 µM,-2%
same,growth inhibition,[12]; at 33.0 µM,2%
same,growth inhibition,[12]; at 100.0 µM,3%
same,growth inhibition,[13]; at 1.2 µM,0%
same,growth inhibition,[13]; at 3.7 µM,-4%
same,growth inhibition,[13]; at 11.0 µM,-3%
same,growth inhibition,[13]; at 33.0 µM,1%
same,growth inhibition,[13]; at 100.0 µM,-5%
same,growth inhibition,[14]; at 1.2 µM,-1%
same,growth inhibition,[14]; at 3.7 µM,1%
same,growth inhibition,[14]; at 11.0 µM,3%
same,growth inhibition,[14]; at 33.0 µM,4%
same,growth inhibition,[14]; at 100.0 µM,6%
same,growth inhibition,[15]; [17],28%
same,growth inhibition,[15]; [18],97% (active)
same,growth inhibition,[15]; at 50.0 µM,-13.2%
same,growth inhibition,[16]; at 1.2 µM,-1%
same,growth inhibition,[16]; at 3.7 µM,4%
same,growth inhibition,[16]; at 11.0 µM,7%
same,growth inhibition,[16]; at 33.0 µM,1%
same,growth inhibition,[16]; at 100.0 µM,19%
O=C(Nc1cc(Cl)ccc1Cl)C(Cl)(Cl)Cl,growth inhibition,[1]; at 1.2 µM,1%
same,growth inhibition,[1]; at 3.7 µM,6%
same,growth inhibition,[1]; at 11.0 µM,12%
same,growth inhibition,[1]; at 33.0 µM,22%
same,growth inhibition,[1]; at 100.0 µM,30%
same,growth inhibition,[2]; at 1.2 µM,0%
same,growth inhibition,[2]; at 3.7 µM,2%
same,growth inhibition,[2]; at 11.0 µM,4%
same,growth inhibition,[2]; at 33.0 µM,6%
same,growth inhibition,[2]; at 100.0 µM,6%
same,growth inhibition,[3]; at 1.2 µM,2%
same,growth inhibition,[3]; at 3.7 µM,8%
same,growth inhibition,[3]; at 11.0 µM,14%
same,growth inhibition,[3]; at 33.0 µM,22%
same,growth inhibition,[3]; at 100.0 µM,25%
same,growth inhibition,[4]; at 1.2 µM,1%
same,growth inhibition,[4]; at 3.7 µM,3%
same,growth inhibition,[4]; at 11.0 µM,6%
same,growth inhibition,[4]; at 33.0 µM,5%
same,growth inhibition,[4]; at 100.0 µM,-22%
same,growth inhibition,[5]; at 1.2 µM,2%
same,growth inhibition,[5]; at 3.7 µM,6%
same,growth inhibition,[5]; [17],16%
same,growth inhibition,[5]; at 11.0 µM,13%
same,growth inhibition,[5]; at 33.0 µM,26%
same,growth inhibition,[5]; [18],41%
same,growth inhibition,[5]; at 50.0 µM,53.9%
same,growth inhibition,[5]; at 100.0 µM,26%
same,growth inhibition,[6]; at 1.2 µM,1%
same,growth inhibition,[6]; at 3.7 µM,6%
same,growth inhibition,[6]; [17],-4%
same,growth inhibition,[6]; at 11.0 µM,11%
same,growth inhibition,[6]; at 33.0 µM,19%
same,growth inhibition,[6]; [18],58%
same,growth inhibition,[6]; at 50.0 µM,61.3%
same,growth inhibition,[6]; at 100.0 µM,25%
same,growth inhibition,[7]; at 1.2 µM,3%
same,growth inhibition,[7]; at 3.7 µM,6%
same,growth inhibition,[7]; at 11.0 µM,13%
same,growth inhibition,[7]; at 33.0 µM,21%
same,growth inhibition,[7]; at 100.0 µM,30%
same,growth inhibition,[8]; [17],1%
same,growth inhibition,[8]; [18],32%
same,growth inhibition,[8]; at 50.0 µM,24.1%
same,growth inhibition,[9]; at 1.2 µM,4%
same,growth inhibition,[9]; at 3.7 µM,5%
same,growth inhibition,[9]; at 11.0 µM,10%
same,growth inhibition,[9]; at 33.0 µM,7%
same,growth inhibition,[9]; at 100.0 µM,9%
same,growth inhibition,[10]; [17],32%
same,growth inhibition,[10]; [18],-6%
same,growth inhibition,[10]; at 50.0 µM,-52.4%
same,growth inhibition,[11]; at 1.2 µM,-1%
same,growth inhibition,[11]; at 3.7 µM,3%
same,growth inhibition,[11]; [17],-11%
same,growth inhibition,[11]; at 11.0 µM,8%
same,growth inhibition,[11]; at 33.0 µM,10%
same,growth inhibition,[11]; [18],31%
same,growth inhibition,[11]; at 50.0 µM,28.1%
same,growth inhibition,[11]; at 100.0 µM,12%
same,growth inhibition,[12]; at 1.2 µM,1%
same,growth inhibition,[12]; at 3.7 µM,2%
same,growth inhibition,[12]; at 11.0 µM,5%
same,growth inhibition,[12]; at 33.0 µM,3%
same,growth inhibition,[12]; at 100.0 µM,6%
same,growth inhibition,[15]; [17],-1%
same,growth inhibition,[15]; [18],70% (active)
same,growth inhibition,[15]; at 50.0 µM,63.6%
same,growth inhibition,[16]; at 1.2 µM,2%
same,growth inhibition,[16]; at 3.7 µM,4%
same,growth inhibition,[16]; at 11.0 µM,16%
same,growth inhibition,[16]; at 33.0 µM,23%
same,growth inhibition,[16]; at 100.0 µM,31%
